Screening results deposited in PubChem by National Center for Advancing Translational Sciences (NCATS).
RORgamma inh: qHTS for inhibitors of ROR gamma transcriptional activity. Drosophila S2 Gal4-RORgamma UAS-luciferase reporter, 20 h. Potency, µM (highest dose often 53.6 µM), inactives show top-dose activity change, negative = inhibition, actives largely listed as inhibitors. 5.4% of 310,000 active. AID 2551, 2010; note: potency is the fitted concentration of half-maximal effect; nearly all actives have a fitted effect of over 60% in size
Target sequence (P51450 whole entry, looked up, the tested form may be a part): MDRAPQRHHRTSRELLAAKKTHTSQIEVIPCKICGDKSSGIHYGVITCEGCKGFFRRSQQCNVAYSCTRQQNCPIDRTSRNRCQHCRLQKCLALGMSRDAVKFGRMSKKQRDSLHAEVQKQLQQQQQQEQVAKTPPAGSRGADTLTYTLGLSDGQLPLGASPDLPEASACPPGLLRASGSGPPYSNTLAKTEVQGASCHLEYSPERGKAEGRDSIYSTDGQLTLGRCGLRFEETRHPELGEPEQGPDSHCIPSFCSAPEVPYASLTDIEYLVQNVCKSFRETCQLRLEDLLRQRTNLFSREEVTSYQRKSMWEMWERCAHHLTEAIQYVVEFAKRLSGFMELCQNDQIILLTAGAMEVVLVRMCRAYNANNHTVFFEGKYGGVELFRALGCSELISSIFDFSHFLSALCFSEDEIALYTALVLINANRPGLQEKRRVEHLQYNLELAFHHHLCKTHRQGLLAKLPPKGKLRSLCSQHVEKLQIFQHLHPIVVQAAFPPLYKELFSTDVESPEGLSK
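Drosophila S2 cells stably expressing Gal4-DBD/mouse RORγ fusion under metallothionein promoter plus UAS-luciferase; compound 1 h, then 700 uM CuSO4 induction for 20 h at ambient temperature; inhibition read as reduced luminescence.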
B2AR arrestin: qHTS assay of beta-arrestin-biased ligands of beta2-adrenergic receptor | beta-arrestin recruitment to beta2AR, cell-based reporter | Potency, µM (highest dose often 46.1 µM), for inactives: at the highest dose activation, usual class: activators | 0.02% of 330,000 active | AID 492947, 2010;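 note: potency is the fitted concentration of half-maximal effect; 0% = DMSO controls and full agonism = EC100 isoproterenol or metaproterenol; nearly all actives have a fitted effect of over 65% in size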
ELG1 repair inh: qHTS screen for small molecules that inhibit ELG1-dependent DNA repair in human embryonic kidney (HEK293T) cells expressing luciferase-tagged ELG1; Potency, µM (series often up to 46.1 µM), without a hit: at the highest dose activity change, negative = inhibition, most hits filed as inhibitors; HEK293T ELG1-luciferase reporter, luminescence, 16 h; DNA damage induced by 5-fluorouridine; 2.3% of 330,000 active; note: potency is the fitted concentration of half-maximal effect; nearly all actives have a fitted effect of over 55% in size
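Step one: seed 2,000 cells per well. Step two: pin-transfer compound or DMSO alongside 5-fluorouridine. Step three: incubate 16 hr, 37 °C, 5% CO2. Step four: add ONE-Glo, wait 30 min, read luminescence.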
TSHR antagonist: Antagonists of the Thyroid Stimulating Hormone Receptor: HTS campaign; Thyrotropin receptor (Homo sapiens), P16473; activity change, negative = inhibition, % at 11.5 µM; 0.2% of 330,000 active; TSHR-expressing cells, TSH-stimulated cAMP HTRF, 2 h; stronger effect = lower value;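 active = activity change below a set negative limit, meaning inhibition stronger than a set level, cut at about -70% in these data; inconclusive = activity change between two set negative limits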
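TSHR-expressing cells, 200/well, pre-treated with compound, then stimulated with EC80 TSH (4nM final) for 2 hours at 37 deg C. cAMP measured by competitive HTRF: anti-cAMP cryptate antibody in lysis buffer plus cAMP-d2, read after 30 minutes at room temperature.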
VP16 counter: VP16 counterscreen qHTS for inhibitors of ROR gamma transcriptional activity; Potency, µM (top dose mostly 53.6 µM), for the others: at the top dose activity, negative = inhibition, actives largely listed as inhibitors; Drosophila S2 Gal4-VP16 UAS-luciferase, luminescence, 20 h; 3.5% of 310,000 active;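 note: Gal4-VP16 expression switched on by copper sulfate through the metallothionein promoter; potency is the fitted concentration of half-maximal effect; nearly all actives have a fitted effect of over 50% in size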
* = called active by the depositor; ? = inconclusive; / = no result given; [ ] = dose if it differs, or a comment. This is a sample that favours compounds with a hit; in the whole collection about 7.5% have one here. Unless noted, calls come from the whole dose curve; as a rule, active = well fitted curve in the direction sought with a large enough effect; inconclusive = small, poorly fitted or top-dose-only effect, or another doubt; inactive = no such curve, though single readings can be large; an effect the other way counts as inactive or inconclusive. Unless noted, % is set by controls: 0 for no effect and ±100 for the full control effect.

SMILES	RORgamma inh	B2AR arrestin	ELG1 repair inh	TSHR antagonist	VP16 counter
CCOc1c(Br)cc(/C=N\NC(=O)c2ccccc2)cc1OC	-71.2%	-1.1%	?	-12.9	?
O=C(Nc1ccc(C(F)(F)F)cc1)c1cccnc1N1CCOCC1	1.9%	-0.3%	-10.7%	0.6	1.0%
O=C(Cc1ccccc1)NNC(=S)Nc1ccc(Cl)cc1	?	-0.9%	-11.3%	-1.7	?
Cc1ccc(C#CC[N+](C)(C)CC#Cc2ccccc2)cc1	-6.4%	-0.5%	?	39.0	-14.9%
COC(=O)c1sc(N)c(C(=O)OC)c1COC(=O)CNS(=O)(=O)c1ccc(C)c(C)c1	37.1%	-0.9%	?	-9.0	0.2%
c1ccc(Cn2c(-c3ccccc3)c[n+]3c2SCCC3)cc1	41.0%	0.0%	13µM*	0.9	-10.2%
N#Cc1ccc2c(c1)N(CCCN1CCC(O)CC1)c1ccccc1S2	2.6%	/	/	/	-1.3%
COc1ccc2cc(OCC(=O)NNC(=O)Nc3ccc(C(C)=O)cc3)ccc2c1	-11.5%	-1.5%	?	6.6	0.2%
CN(C)CCNc1ncnc2c1sc1nc(N3CCCC3)c3c(c12)CC(C)(C)OC3	-9.6%	0.2%	?	-2.0	-3.6%
CC(=O)N1CCN(c2nnc(-c3ccccc3)c3ccccc23)CC1	13.7%	0.1%	0.1%	-3.2	2.5%
Cc1cc(N/N=C/c2ccc(O)cc2O)nc(-c2ccccc2O)n1	-1.1%[10 µM]	-1.3%	10.3µM*	-24.8	-1.9%
Cc1ccc2sc(NNC(=O)C3COc4ccccc4O3)nc2c1C (centres undefined)	2µM*	-0.6%	1.6%	1.1	8.91µM*
C=CC[C@](C)(O)c1ccccc1	-1.7%	/	/	/	2.6%
COc1cc(NC(=O)c2cnc(N)o2)cc(C(=O)Nc2cccc(C(F)(F)F)c2)c1	?	-0.4%	14.6µM*	-7.6	?
COCCN(CCOC)c1nc(C)nc2c1nc(-c1ccccc1)n2CC1CCN(C)CC1	-9.8%	/	/	/	-3.5%
O=C(Nc1ccon1)c1ccc(Cl)c(S(=O)(=O)N2CCCCC2)c1	1.41µM*	0.4%	-7.7%	-10.3	2.24µM*
C=CCn1c(=O)c2ccccc2n2c(=S)[nH]nc12	-29.2%	-0.7%	-4.7%	-9.3	-6.2%
CN(C)c1ncc2nc(CCc3ccccc3)c(=O)n(-c3ccccc3)c2n1	2.0%	/	/	/	-6.9%
COc1cc(CN(C)CC(=O)c2[nH]c(C)c(C(C)=O)c2C)ccc1OC(F)F	3.3%	0.3%	?	-4.2	2.82µM*
O=C(COC(=O)c1cccs1)Nc1ccc(Cl)cn1	/	2.9%	?	-10.4	/
COCCn1c(-c2ccc(-c3ccc([N+](=O)[O-])cc3Br)o2)nc2c1c(=O)[nH]c(=O)n2CC(C)C	-0.3%	-1.6%	10.3µM*	5.5	-3.0%
COc1cc(C2CC(c3cccs3)=NN2C(=O)CCl)ccc1OC(F)F (centres undefined)	?	0.1%	0.0%	-13.0	15.8µM*
COc1ccc(NC(=S)NC(=O)C2CCC2)cc1	8.91µM*	-0.8%	?	8.4	11.2µM*
CCOC(=O)N/N=C\c1ccc([N+](=O)[O-])s1	-14.1%	0.1%	20.6µM*	3.6	2.5%
O=C1CN(S(=O)(=O)c2cc(C(=O)O)ccc2Cl)c2ccccc2N1	-17.7%	0.0%	0.5%	-76.3*	-0.5%
C=C1C(=O)O[C@@H]2[C@@H]1CC/C(C)=C\CC[C@@]1(C)O[C@H]21	3.16µM*	/	/	/	3.55µM*
COc1ccccc1C(=O)NC(CCSC)C(=O)NCc1ccncc1 (centres undefined)	/	7.0%	11.4%	24.9	/
